Laboratory results reported in PubChem BioAssay (NCI).
About 79,000 compounds went through this panel and 15% of them were active in at least one assay; those are over-represented in the sample as a whole. A number with no mark means an inactive call. No stated cut-off is given here; in the data, active means growth inhibition above about 70%; inactive means the rest.

Experiment: NCI Yeast Anticancer Drug Screen. Data for the cln2 rad14 strain (AID 165);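 further: 0% = growth equal to vehicle treated cultures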
Settings: S. cerevisiae cln2 rad14 strain, at 50.0 µM, active compounds read high
Experimental: Growth inhibition of yeast strains with defined genetic alterations is measured as a screen for potential anti-cancer activity. Selected strains with alterations in DNA damage repair or cell cycle control were exposed to compounds and growth inhibition was measured relative to vehicle treated controls. The strain used in this assay is cln2 rad14

Row | SMILES | growth inhibition
1 | O=C(Nc1ccc(Cl)cc1)OCC#CCOC(=O)Nc1ccc(Cl)cc1 | -2.05%
2 | Cc1cc(C)c(C(=O)c2ccccc2C)c(C)c1 | -23.5%
3 | CCOC(=O)c1cn(CC)c2cc3c(cc2c1=O)SCS3 | 29.9%
4 | COC(=O)C1=NC(=S)N=C(C(=O)OC)C1(C)C(=O)c1ccccc1 | 0.8%
5 | CCOC(=O)C1Cc2c([nH]c(=O)[nH]c2=O)OC1c1ccc(OC)cc1 (stereo not given) | 19.4%
6 | COc1ccc(CNc2cc(OC)c(OC)c(OC)c2)cc1 | 9.25%
7 | O=C(O)c1cscc1Cc1ccccc1 | -21.1%
8 | N#Cc1sc2c(c1OC(=O)c1ccc(C(F)(F)F)cc1)c(=O)n(-c1ccccc1)c(=S)n2-c1ccccc1 | 0.8%
9 | COc1cc(C(Nc2ccccn2)c2cc3c(cc2O)OCO3)cc(OC)c1O (stereo not given) | 30.9%
10 | Cc1ccc(NC(=O)c2cc3cc(N=Nc4ccc(Br)cc4)ccc3oc2=O)cc1 | 23.1%
11 | O=P1(c2ccccc2)OCC2=C(c3ccccc3)CC2=C1c1ccccc1 (stereo not given) | 10.1%
12 | O=C1C(c2ccccc2)=C(c2ccccc2)C(c2ccc(Sc3ccc(C4=C(c5ccccc5)C(=O)C(c5ccccc5)=C4c4ccccc4)cc3)cc2)=C1c1ccccc1 | 15.7%
13 | CCNc1nnc(-c2nsc3ccccc23)s1 | -11.5%
14 | COc1ccc2ccc3c(c2c1)C(=O)C(CC(N)=O)C3 (stereo not given) | 0.4%
15 | CC1OC(C)(c2ccc(Cl)cc2)OCC1(C)C (stereo not given) | -26.6%
16 | COc1ccc(CC(=O)c2c(OC)c3c(c4c2OC(C)(C)CC4)OC(C)(C)CC3)cc1OC | 16.5%
17 | O=C1OC(c2cccc(Cl)c2)=N/C1=C\c1ccccc1 | 14.8%
18 | CC1=NN(C(=O)CC(=O)Nc2cccc(Cl)c2)C(=O)C1N=Nc1ccc(C(=O)O)cc1 (stereo not given) | -25%
19 | NC(=O)c1csc(C2OC3COP(=O)(O)OC3C2O)n1 (stereo not given) | -5.65%
20 | CCCOC(=O)c1ccccc1Cl | 13.4%

Row | SMILES | growth inhibition
21 | O=C(c1ccccc1)[n+]1ccc2ccccc2c1 | 0.45%
22 | COc1cc2c(cc1OC)-c1cc3cc(OC)c(OC)cc3c(C)[n+]1CC2 (tested in a mixture with another compound) | 19.4%
23 | O=S1(=O)c2ccccc2N(O)C2=NCCN21 | -6.35%
24 | O=C1c2c(nc3ccccc3c2-c2ccccc2)CN1Nc1ccccn1 | 12.8%
25 | O=C(O)C(CO)(c1ccccc1)c1ccccc1 | -1.65%
26 | COc1ccccc1NCS(=O)(=O)O | -60.2%
27 | CC[n+]1c(COCCOc2ccccc2)sc2cc3c(cc21)OCO3 | 12%
28 | COc1ccc(/C=N/N2CN(C(C)C(=O)O)B(N(CCO)CCO)N=C2N)cc1OC (stereo not given) | 20.9%
29 | COc1ccc(/C(C)=N/NC(=O)c2ccncc2)c(OC)c1 | -29.4%
30 | CCCCCCCC(=O)Nc1nnc(SCCCCCCCCCCSc2nnc(NC(=O)CCCCCCC)s2)s1 | -52.3%
31 | N#CCCN(CCC#N)c1ccc(/C=C2\N=C(c3cc([N+](=O)[O-])ccc3Cl)OC2=O)cc1 | 25%
32 | Cc1cc(N)ccc1N=Nc1cc(S(=O)(=O)O)c2cccc(S(=O)(=O)O)c2c1 | 3.95%
33 | CCC1(C)C(=O)NC(=O)N1C(C)=O (stereo not given) | -44.2%
34 | CCCC1(c2ccccc2)OCC(CO)O1 (stereo not given) | 6.4%
35 | O=C(Nc1ccc(Cl)cc1)Nc1nnc2nc(CC(=O)c3ccccc3)c(=O)[nH]n12 | -19%
36 | CC(C)(C)c1ccc(S(=O)(=O)/C=C/c2ccccc2)cc1 | 26.1%
37 | Cc1ccc(C)c(C2NC(=O)c3ccccc3N2)c1 (stereo not given) | -30.2%
38 | CCOC(=O)C(C(=O)OCC)C(C)(C)C | -36.4%
39 | CN(C)CCN1N=Nc2cccc3cccc1c23 | 19.2%
40 | CC1(C)CC(=O)N(Nc2ccccc2)C1=O | -7.35%
